SNCA expr inh: SNCA gene expression inhibition; HEK-293 SNCA-luciferase knock-in, luminescence, 24 h; Potency, µM (series often up to 57.2 µM), most hits filed as inhibitors; 0.17% of 140,000 active; AID 1671194; also: nearly all actives have a fitted effect of over 45% in size
HEK293 viab: reduces viability of HEK-293 SNCA reporter cells. HEK-293-SNCA-luc viability, GF-AFC fluorescence, 24 h. Potency, µM (titrated, usually from 57.1 µM), actives largely listed as cytotoxic. 0.12% of 150,000 active; also: nearly all actives have a fitted effect of over 30% in size
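HEK-293-SNCA-luc cells (1500/well) plated 24 h, then exposed 24 h to a dilution series; GF-AFC added 30 min at 37C, fluorescence 405/540 nm; normalised to medium-only and DMSO wells, Hill fit.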
KDM5B inh: KDM5B demethylase inhibition; Q9UGL1; KDM5B demethylase, FDH-coupled NADH fluorescence (FDH is formaldehyde dehydrogenase); Potency, µM (doses to about 57.7 µM), most hits filed as inhibitors; 2.6% of 220,000 active; AID 1347165; also: nearly all actives have a fitted effect of over 70% in size
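Compound dilutions met 200 nM (final) KDM5BΔAP for 10 min at room temperature before substrate addition. The substrate mix held 12.5 µM H3K4me3 with cofactors 25 µM α-ketoglutarate and 50 µM Fe²⁺. NADH signal gain over 30 min defined activity.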
IP6K1 inh: blocks human inositol hexakisphosphate kinase 1; 0.81% of 140,000 active; activity change, % (series mostly up to about 58 µM); Q92551; IP6K1 kinase, ADP-Glo luminescence, 2 h; hits give low values; in the data active = activity change below about -25%
Target sequence (Q92551 whole entry, looked up): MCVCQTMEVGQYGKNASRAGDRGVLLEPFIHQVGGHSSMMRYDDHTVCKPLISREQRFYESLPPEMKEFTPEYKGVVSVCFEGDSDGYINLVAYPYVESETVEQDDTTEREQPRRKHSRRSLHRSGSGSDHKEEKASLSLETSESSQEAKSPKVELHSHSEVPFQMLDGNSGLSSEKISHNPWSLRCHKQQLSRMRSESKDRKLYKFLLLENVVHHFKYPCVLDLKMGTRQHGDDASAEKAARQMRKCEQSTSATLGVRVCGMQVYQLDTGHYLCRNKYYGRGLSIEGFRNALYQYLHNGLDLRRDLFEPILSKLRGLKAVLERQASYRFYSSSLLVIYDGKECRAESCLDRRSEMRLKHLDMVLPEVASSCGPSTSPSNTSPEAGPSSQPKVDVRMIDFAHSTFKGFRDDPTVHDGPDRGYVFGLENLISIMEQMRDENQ
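ADP-Glo luminescence measures ADP made by human IP6K1 during a 2 h RT reaction with ATP/IP6 (mix at 1.3 mM/130 uM); top library doses 57.5 and 19.1 uM final.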
Numbers stand for hits; ! = repeats disagree; [ ] = dose if it differs, or a comment. Sampled rows, rich in hits. Any-hit rate of the full collection: about 3%. Unless noted, calls follow the shape of the dose curve; as a rule, active = well fitted curve in the direction sought with a large enough effect; inconclusive = small, poorly fitted or top-dose-only effect, or another doubt; inactive = no such curve, though single readings can be large; an effect the other way counts as inactive or inconclusive.

Results for COC[C@@H]1CN(c2ncccn2)C[C@H]1C(=O)O ?
SNCA expr inh: inactive; HEK293 viab: inactive; KDM5B inh: 15.8µM; IP6K1 inh: inactive

What do the screens show for `COc1ccc(OC)c([S+](=O)([O-])c2nnn3c2nc(NC2CCCC2)c2ccccc23)c1`?
SNCA expr inh: inactive; HEK293 viab: inactive; KDM5B inh: inconclusive; IP6K1 inh: inactive

Results for CC(=O)N[C@@H]1[C@H](O[C@@H]2c3ccc(c(Cl)c3)Oc3cc4cc(c3O[C@H]3O[C@H](CO)[C@@H](O)[C@H](O)[C@H]3NC(=O)CCCCCCCC(C)C)Oc3ccc(cc3Cl)C[C@H]3NC(=O)[C@H](N)c5ccc(O)c(c5)Oc5cc(O)cc(c5)[C@H](NC3=O)C(=O)N[C@H]4C(=O)N[C@H]3C(=O)N[C@@H]2C(=O)N[C@@H](C(=O)O)c2cc(O)cc(O[C@H]4O[C@H](CO)[C@@H](O)[C@H](O)[C@H]4O)c2-c2cc3ccc2O)O[C@H](CO)[C@@H](O)[C@@H]1O ?
SNCA expr inh: inactive; HEK293 viab: inactive

What do the screens show for `Cc1ccc(-c2cccc(CN3CCCC3C(=O)NCc3cccs3)c2)cc1Cl` (stereo not given)?
IP6K1 inh: inactive

How did COc1cccc(CN2CCC3(CC2)NCCc2c3[nH]c3ccccc23)c1 do in these assays?
SNCA expr inh: inactive; HEK293 viab: inactive[12.5 µM]; KDM5B inh: inactive; IP6K1 inh: inactive

Results for CC(=O)N1CCC2(CC1)CN(Cc1ccncc1)Cc1ccccc1O2 ?
SNCA expr inh: inconclusive; HEK293 viab: inactive; KDM5B inh: 56µM; IP6K1 inh: inactive

Results for O=C(NCc1cccs1)C1CCCN(c2ccnc3ccnn23)C1 (stereo not given) ?
SNCA expr inh: inactive; HEK293 viab: inconclusive; IP6K1 inh: inactive

What do the screens show for `COCCn1nc(C(=O)NCC(c2ccccc2Cl)N2CCCC2)ccc1=O` (stereo not given)?
KDM5B inh: inactive

Results for CN(C)C[C@@H]1CN(c2ncccn2)C[C@H]1NC(=O)CCn1cccn1 ?
SNCA expr inh: inactive; HEK293 viab: inactive; KDM5B inh: 28µM; IP6K1 inh: inactive

Results for Cn1ncc2c(C(=O)NCc3ccc(F)cc3)cc(-c3ccc([S+](C)(=O)[O-])cc3)nc21 ?
SNCA expr inh: inconclusive; HEK293 viab: inactive; KDM5B inh: 50µM; IP6K1 inh: inactive

Results for Cc1cc2c(-c3ccccc3O)nc(-c3c(C)noc3C)cc2[nH]1 ?
SNCA expr inh: inactive; HEK293 viab: inconclusive; KDM5B inh: 35.5µM; IP6K1 inh: inactive

What do the screens show for `O=C1CCc2cc(S(=O)(=O)CCC(=O)N3CCC(CCOc4ccc(F)cc4)C3)ccc2N1` (stereo not given)?
SNCA expr inh: inactive; HEK293 viab: inactive; IP6K1 inh: inactive

What do the screens show for `O=[S+]([O-])(NC1CCCN(c2ccc3nnc(-c4ccccc4)n3n2)C1)c1ccccc1` (stereo not given)?
IP6K1 inh: inactive

Results for COc1nccnc1NC1CCN(C(=O)c2ccc3nc[nH]c3c2)CC1 ?
SNCA expr inh: inactive; HEK293 viab: inactive; KDM5B inh: 28.2µM; IP6K1 inh: inactive

Results for CCCc1noc(-c2ccn3c(CNC(=O)c4ccccc4F)nnc3c2)n1 ?
SNCA expr inh: inactive; HEK293 viab: inactive; KDM5B inh: 8.91µM; IP6K1 inh: inactive

How did C=CC[N+]1(CC2C(C)C=C(C)CC2C)CCCCC1 (stereo not given) do in these assays?
KDM5B inh: inactive

How did Cc1ccc(/C=C(/C#N)c2nc3ccccc3[nH]2)cc1 do in these assays?
KDM5B inh: inactive

Results for CN(C)C(=O)c1ccc(Br)s1 ?
KDM5B inh: inactive

What do the screens show for `COc1ccccc1-c1nc(C(=O)NCCc2ccc(Cl)cc2)n2ccccc12`?
SNCA expr inh: inactive; HEK293 viab: inactive; KDM5B inh: 79µM; IP6K1 inh: inactive

How did CC1(COc2cccnc2)COc2ccc(C(=O)NC3CCC(O)CC3)cc2N1 (stereo not given) do in these assays?
SNCA expr inh: inactive; HEK293 viab: inactive; KDM5B inh: 35.5µM; IP6K1 inh: inactive

What do the screens show for `O=C(NCc1cccc(Cl)c1)c1nc2sccn2c1-c1cccnc1`?
SNCA expr inh: inactive; HEK293 viab: inactive; IP6K1 inh: inactive

What do the screens show for `O=C(c1cc(F)cc(F)c1)N1CCC(Oc2ncccc2C(=O)N2CCCCC2)C1` (stereo not given)?
SNCA expr inh: inactive; HEK293 viab: inactive; KDM5B inh: inactive; IP6K1 inh: inactive
